Assay outcomes as filed in PubChem.
PI5P4Ka inh = inhibitors of human PI5P4K alpha | AID 652105 | max response, % | PI5P4Kalpha enzyme, ADP-Glo luminescence, 60 min; active compounds read low | P48426 | 330,000 compounds, 1.2% hits; active = max response of -50% or lower; inconclusive = between -30% and -50%; inactive = -30% or higher; note: value at the top dose of about 77 µM
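Single end-point luminescence (ADP-Glo) quantified ADP from PI5P4Kalpha turnover; ATP 5 microM final, 1 h at RT, 0.1% CHAPS and 0.28 mM EGTA in HEPES pH 7.4.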
BAZ2B inh = BAZ2B (human) inhibition; Q9UIF8; AlphaScreen BAZ2B-H3K14Ac peptide displacement; Potency, µM (top dose mostly 114 µM), actives largely listed as inhibitors; 360,000 compounds, 4.4% hits; note: nearly all actives have a fitted effect of over 60% in size
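Compounds, titrated to a top concentration of 110 uM, were incubated 30 min at room temperature with preformed BAZ2B/acetyl-K14 H3 peptide complex (50 nM each). Proximity signal was measured by AlphaScreen after 20 min with beads.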
JMJD2A Tudor inh = JMJD2A Tudor domain (human) inhibition; AID 504339; Potency, µM (highest dose often 114 µM), actives largely listed as inhibitors; AlphaScreen JMJD2A-Tudor / H3K4me3 peptide binding; 390,000 compounds, 4.4% hits; note: nearly all actives have a fitted effect of over 50% in size
G9a block = G9a (human) methyltransferase inhibition. Potency, µM (top dose mostly 102 µM), actives largely listed as inhibitors. Q96KQ7. G9a H3K9 monomethylation, AlphaScreen, 2 h. 350,000 compounds, 8.8% hits; note: nearly all actives have a fitted effect of over 75% in size
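AlphaScreen read-out: biotin-H3K9 peptide (500 nM) methylation by 20 nM enzyme with 20 uM SAM, 2 h at room temperature after 15 min compound preincubation; anti-monomethyl H3K9 antibody plus donor/acceptor beads, 10 min dark.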
HP1b chromo inh = blocks HP1-beta chromodomain binding to methylated histone tails; Potency, µM (doses to about 114 µM), hits mostly inhibitors; AlphaScreen HP1-beta / biotin-H3K9me3 peptide binding; 390,000 compounds, 0.56% hits; note: nearly all actives have a fitted effect of over 70% in size
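Compound inhibition of the preformed complex between 50 nM HP1-beta and 50 nM biotinylated H3K9me3 peptide was read by AlphaScreen. Buffer was PBS pH 7.4 with 0.01% Tween-20. Incubations ran 30 min at room temperature, with 10 ug/mL donor/acceptor beads.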
PLK1 PBD inh = blocks phosphopeptide binding to human PLK1 polo-box domain | P53350 | Plk1 PBD binding of FITC phosphopeptide, fluorescence polarization | Potency, µM, most hits filed as inhibitors | 360,000 compounds, 2.8% hits | AID 720504; note: series mostly up to about 57 µM; nearly all actives have a fitted effect of over 65% in size
Target sequence (P53350 whole entry, looked up, the tested form may be a part): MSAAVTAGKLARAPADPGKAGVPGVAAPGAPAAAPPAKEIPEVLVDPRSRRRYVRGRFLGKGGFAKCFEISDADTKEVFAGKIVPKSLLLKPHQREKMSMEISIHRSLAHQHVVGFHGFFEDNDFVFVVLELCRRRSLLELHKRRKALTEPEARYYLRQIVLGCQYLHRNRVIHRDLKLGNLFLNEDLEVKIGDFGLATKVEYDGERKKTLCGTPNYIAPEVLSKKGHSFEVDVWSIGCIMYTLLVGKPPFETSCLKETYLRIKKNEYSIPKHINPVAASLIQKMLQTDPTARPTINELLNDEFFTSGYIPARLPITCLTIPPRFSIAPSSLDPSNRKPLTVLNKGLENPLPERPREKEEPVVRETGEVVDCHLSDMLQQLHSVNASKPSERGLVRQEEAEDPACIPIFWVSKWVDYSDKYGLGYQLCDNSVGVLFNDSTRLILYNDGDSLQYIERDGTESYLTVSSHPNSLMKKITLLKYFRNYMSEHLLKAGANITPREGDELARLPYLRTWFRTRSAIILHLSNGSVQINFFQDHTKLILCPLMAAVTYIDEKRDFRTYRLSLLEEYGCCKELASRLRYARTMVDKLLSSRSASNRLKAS
A number is an active result; [ ] = dose if it differs, or a comment. Sampled rows, rich in hits. Any-hit rate of the full collection: about 12%. Unless noted, calls come from the whole dose curve; as a rule, active = well fitted curve in the direction sought with a large enough effect; inconclusive = small, poorly fitted or top-dose-only effect, or another doubt; inactive = no such curve, though single readings can be large; an effect the other way counts as inactive or inconclusive.

Results for CCC(Oc1ccc(F)cc1)C(=O)Nc1nc2c(s1)CCCC2 (configuration not stated) ?
BAZ2B inh: inactive; JMJD2A Tudor inh: inactive; G9a block: inactive; HP1b chromo inh: inactive

How did CCOc1cc(C(=S)N2CCCC2)ccc1O do in these assays?
PI5P4Ka inh: inactive; BAZ2B inh: inactive; JMJD2A Tudor inh: inactive; HP1b chromo inh: inconclusive; PLK1 PBD inh: 18.9µM

What do the screens show for `CCCN1CNc2c(c(=O)[nH]c(=S)n2CCc2ccccn2)C1`?
JMJD2A Tudor inh: inactive; HP1b chromo inh: inactive

What do the screens show for `COc1ccc(-n2c(=O)cnc3cnc(OC)nc32)cc1`?
G9a block: inactive[0.501 µM]

How did Cc1c(S(=O)(=O)c2ccccn2)c(N)n(Cc2ccccc2Cl)c1C do in these assays?
PI5P4Ka inh: inactive; BAZ2B inh: inconclusive; JMJD2A Tudor inh: inactive; HP1b chromo inh: inactive; PLK1 PBD inh: inactive

How did CC(C)SC1=NC(C)(C)C=C(/C=C/c2c(Cl)cccc2Cl)N1 do in these assays?
PI5P4Ka inh: inactive; BAZ2B inh: inactive; JMJD2A Tudor inh: inactive; G9a block: 45µM; HP1b chromo inh: inactive; PLK1 PBD inh: inactive

Results for O=C(O)CNC(=O)c1ccc(NS(=O)(=O)c2ccc3ccccc3c2)cc1 ?
PI5P4Ka inh: inactive; BAZ2B inh: inconclusive; JMJD2A Tudor inh: inactive; G9a block: 40µM; HP1b chromo inh: inactive; PLK1 PBD inh: inactive

How did S=c1[nH]cc(-c2ccccc2)n1-c1ccccc1 do in these assays?
PI5P4Ka inh: inconclusive; BAZ2B inh: inconclusive; JMJD2A Tudor inh: 28.2µM; G9a block: 0.891µM; HP1b chromo inh: inactive; PLK1 PBD inh: inactive

How did CCOc1ccc2[nH]c3c(c2c1)CNCC3 do in these assays?
PI5P4Ka inh: inactive; BAZ2B inh: inactive; JMJD2A Tudor inh: inconclusive; G9a block: 71µM; HP1b chromo inh: inactive; PLK1 PBD inh: inactive

How did COc1ccc2c(c1)OC[C@H]1[C@H]2N2C(=O)[C@H](C)NC(=O)[C@@]2(C)[C@H]1c1ccccc1 do in these assays?
PI5P4Ka inh: inactive; BAZ2B inh: inactive; JMJD2A Tudor inh: inactive; G9a block: inactive[0.501 µM]; HP1b chromo inh: inactive; PLK1 PBD inh: inactive

Results for O=C(O)c1ccc2c(c1)C(=O)N(c1ncccn1)C2=O ?
PI5P4Ka inh: inactive; BAZ2B inh: inactive; JMJD2A Tudor inh: inactive; G9a block: inconclusive; HP1b chromo inh: inactive; PLK1 PBD inh: inactive

What do the screens show for `Cc1ccc2nc(-c3c[nH]c4ccccc34)c(Nc3ccc(F)cc3)n2c1`?
BAZ2B inh: inactive; JMJD2A Tudor inh: inconclusive; G9a block: inconclusive; HP1b chromo inh: inactive

Results for CN(C)Cc1ncccc1Oc1nc2cc(-c3cccc(Cl)c3)sc2c(=O)n1C ?
PI5P4Ka inh: inactive; PLK1 PBD inh: inactive

Results for COc1ccccc1C(=O)NC(=O)COC(=O)CCOc1cc(C)ccc1C ?
PI5P4Ka inh: inactive; BAZ2B inh: inactive; JMJD2A Tudor inh: inactive; G9a block: inactive; HP1b chromo inh: inactive; PLK1 PBD inh: inactive

Results for O=c1oc2ccccc2cc1-c1nc2ccccc2o1 ?
BAZ2B inh: inactive; JMJD2A Tudor inh: inactive; G9a block: inactive; HP1b chromo inh: inactive; PLK1 PBD inh: inactive

What do the screens show for `O=[n+]1c2c(n([O-])c3c1CCCC3)CCCC2`?
BAZ2B inh: inactive; JMJD2A Tudor inh: inactive; G9a block: inactive; HP1b chromo inh: inactive; PLK1 PBD inh: inactive

Results for CC(=O)c1ccc(NC(=O)Nc2sc3nc4n(c(=O)c3c2C)CCC(C)CC4)cc1 (configuration not stated) ?
BAZ2B inh: inactive; JMJD2A Tudor inh: inactive; G9a block: inactive; HP1b chromo inh: inactive

How did CCN(CC)c1ccc(NC(=O)CCNC(=O)c2ccco2)cc1 do in these assays?
PI5P4Ka inh: inactive; BAZ2B inh: inconclusive; JMJD2A Tudor inh: inconclusive; G9a block: 7.9µM; HP1b chromo inh: inactive; PLK1 PBD inh: inactive

How did N#C/C(=C\c1ccccc1)C(=O)OCC(=O)N1CCCC1 do in these assays?
PI5P4Ka inh: inactive; BAZ2B inh: inactive; JMJD2A Tudor inh: inactive; G9a block: inactive; HP1b chromo inh: inactive; PLK1 PBD inh: inactive

Results for CNC(=O)c1nn(-c2ccc(C)cc2)ccc1=O ?
PI5P4Ka inh: inactive; BAZ2B inh: inactive; JMJD2A Tudor inh: inactive; G9a block: inactive; HP1b chromo inh: inactive; PLK1 PBD inh: inactive

Results for Cc1ccccc1NC(=O)CSc1nnc2ccc(-c3ccccn3)nn12 ?
PI5P4Ka inh: inactive; BAZ2B inh: inactive; JMJD2A Tudor inh: inactive; G9a block: inactive; HP1b chromo inh: inactive; PLK1 PBD inh: inactive

What do the screens show for `Brc1ccc(CN2CCN(c3ccccc3)CC2)o1`?
PI5P4Ka inh: inactive; BAZ2B inh: 56µM; JMJD2A Tudor inh: 3.2µM; G9a block: inconclusive; HP1b chromo inh: inconclusive; PLK1 PBD inh: inactive

How did CCn1c2ccccc2c2cc(NC(=O)c3coc(=O)c(Br)c3)ccc21 do in these assays?
BAZ2B inh: inactive; G9a block: 7.1µM

Results for CC1=NN(c2ccc(C(=O)OC(C)C)cc2)C(=O)/C1=C\C=C\c1ccco1 ?
PI5P4Ka inh: inactive; BAZ2B inh: 4µM; JMJD2A Tudor inh: 18µM; G9a block: 4.5µM; HP1b chromo inh: inconclusive; PLK1 PBD inh: inactive

How did COc1cccc(-c2c(-c3cc(OC)cc(OC)c3)n(C)c3ccc(-c4cnc(N5CCOCC5)nc4)cc23)c1 do in these assays?
PI5P4Ka inh: inactive; JMJD2A Tudor inh: inactive; HP1b chromo inh: inactive; PLK1 PBD inh: inactive

Results for C#CCOCCOCCOCCNc1nc(N2CCN(C(=O)[C@H](CCC(=O)O)n3cc(C(N)Cc4ccc(O)cc4)nn3)CC2)nc(N2CCN(C(=O)[C@H](CCC(=O)O)n3cc(C(N)CC(C)C)nn3)CC2)n1 (some centres not stated) ?
PI5P4Ka inh: inactive; BAZ2B inh: 50.1µM; JMJD2A Tudor inh: 31.6µM; G9a block: inconclusive; HP1b chromo inh: inactive; PLK1 PBD inh: inactive

How did CN(C)CCn1nnnc1SCC1=C(C(=O)O)N2C(=O)[C@@H](NC(=O)Cc3csc(N)n3)[C@H]2SC1 do in these assays?
PI5P4Ka inh: inactive; BAZ2B inh: 50µM; JMJD2A Tudor inh: 56µM; G9a block: 16µM; HP1b chromo inh: inactive; PLK1 PBD inh: inconclusive

How did Cc1sc(NC(=O)c2cc(-c3ccc(Cl)cc3)nc3ccccc23)c(C(N)=O)c1C do in these assays?
PI5P4Ka inh: inconclusive; BAZ2B inh: inactive; JMJD2A Tudor inh: inactive; G9a block: 12.6µM; HP1b chromo inh: inconclusive; PLK1 PBD inh: 13.4µM

What do the screens show for `COc1ccc(N2C(=O)CC(Sc3nnc(-c4ccccc4)o3)C2=O)cc1` (configuration not stated)?
PI5P4Ka inh: inactive; BAZ2B inh: inactive; JMJD2A Tudor inh: inactive; G9a block: 10µM; HP1b chromo inh: inactive; PLK1 PBD inh: inactive

What do the screens show for `CC1CCCC=CC2CC(OC(=O)CN(C)C)CC2C(O)C=CC(=O)O1` (configuration not stated)?
PI5P4Ka inh: inactive; JMJD2A Tudor inh: inactive; HP1b chromo inh: inactive; PLK1 PBD inh: inactive
